These results are taken from PubChem BioAssay AID720551 (National Center for Advancing Translational Sciences (NCATS), 2013).

Screen size: about 340,000 compounds; about 1,300 (0.38%) were called active.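 Rule for the calls: active = maximum activity change below -70%; inconclusive = maximum activity change between -70% and -50%; inactive = maximum activity change above -50%.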 The sample as a whole holds a higher share of actives than the screen did.
% is set by controls: 0 for no effect and ±100 for the full control effect.

The target in this experiment is Voltage-gated inwardly rectifying potassium channel KCNH2 (Homo sapiens) (UniProt Q12809). The experiment is described as follows: qHTS for Inhibitors of KCHN2 3.1: Wildtype qHTS. To be noted: U2OS, BacMam KCNH2, thallium flux FluxOr; at 1.84 µM; hits give low values. Summed up: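 U2OS cells transduced with wild-type KCNH2 virus are loaded with FluxOr dye for 45 min, and thallium flux is measured in kinetic reads before and after stimulation buffer. Rate constants are normalized to DMSO controls.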
Voltage-gated inwardly rectifying potassium channel KCNH2 (Homo sapiens), sequence (Q12809 whole entry, looked up): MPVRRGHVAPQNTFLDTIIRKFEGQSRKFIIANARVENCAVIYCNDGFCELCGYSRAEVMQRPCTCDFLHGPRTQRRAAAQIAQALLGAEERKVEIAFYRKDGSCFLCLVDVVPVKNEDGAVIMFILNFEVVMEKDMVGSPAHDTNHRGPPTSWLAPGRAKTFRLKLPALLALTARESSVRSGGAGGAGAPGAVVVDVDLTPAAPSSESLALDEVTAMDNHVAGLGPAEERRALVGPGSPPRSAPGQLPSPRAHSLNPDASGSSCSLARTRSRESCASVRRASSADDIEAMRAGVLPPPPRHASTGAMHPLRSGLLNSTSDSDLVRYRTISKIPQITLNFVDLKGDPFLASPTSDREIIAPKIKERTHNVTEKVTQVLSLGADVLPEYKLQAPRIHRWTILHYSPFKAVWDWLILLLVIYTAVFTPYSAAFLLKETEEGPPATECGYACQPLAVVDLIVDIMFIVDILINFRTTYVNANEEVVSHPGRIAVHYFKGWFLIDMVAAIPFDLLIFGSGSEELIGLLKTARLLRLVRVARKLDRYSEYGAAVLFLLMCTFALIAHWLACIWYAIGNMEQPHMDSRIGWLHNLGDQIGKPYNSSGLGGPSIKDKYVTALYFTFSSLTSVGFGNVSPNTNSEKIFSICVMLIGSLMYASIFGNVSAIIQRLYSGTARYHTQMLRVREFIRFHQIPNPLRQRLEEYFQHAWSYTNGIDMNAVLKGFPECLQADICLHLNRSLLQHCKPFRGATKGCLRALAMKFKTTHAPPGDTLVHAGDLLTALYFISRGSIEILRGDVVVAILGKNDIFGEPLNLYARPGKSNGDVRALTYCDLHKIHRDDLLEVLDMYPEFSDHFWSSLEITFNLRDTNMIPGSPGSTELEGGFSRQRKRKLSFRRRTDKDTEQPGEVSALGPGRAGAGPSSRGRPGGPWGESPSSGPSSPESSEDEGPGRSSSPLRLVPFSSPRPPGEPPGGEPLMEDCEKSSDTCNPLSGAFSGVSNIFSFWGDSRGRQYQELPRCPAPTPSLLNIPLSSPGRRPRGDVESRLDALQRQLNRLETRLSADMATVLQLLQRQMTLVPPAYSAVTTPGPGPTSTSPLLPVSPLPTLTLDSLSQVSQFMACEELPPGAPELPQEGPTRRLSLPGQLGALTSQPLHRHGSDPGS
Background: Quantitative high-throughput screening tests each substance at several concentrations.
Turning to `COc1ccc(C(=O)NC2CC2)cc1OC1CCN(Cc2cnn(C)c2)CC1`, the activity change was -9.12% (inactive).

For `COc1ccc(C(=O)NC2CC2)cc1OC1CCN(Cc2ccc(SC)cc2)CC1`, the activity change was -117% (active).

For the compound `CCOC(=O)c1ccccc1CN1C(=O)c2ccccc2S1(=O)=O`, the activity change is -3.26% (inactive).

Take `CCCC[C@@H]1CN=C(N)N1CCc1cccc(F)c1`: the activity change was -2.35% (inactive).

Regarding `Cc1ccc(NC(=O)CSc2nnc(-c3cnccn3)n2Cc2ccco2)cc1C`, the activity change was 8.19% (inactive).

On to `C/C=C(\C)C(=O)NCCN1C2=NC[C@H](Cc3ccc(O)cc3)N2C[C@@H]1Cc1ccc(OC)cc1`, for which the activity change was -2.93% (inactive).

For `CCc1ccccc1NC(=O)CN1CCN(C(=O)c2cc(C3CC3)nn2-c2ccccc2)CC1`, the activity change is 4.86% (inactive).

On to `O=C(CCN1CCN(C/C=C/c2ccccc2)CC1)Nc1cccc(F)c1`, for which the activity change was -92.1% (active).

On to `O=C(CCc1ccccc1Cl)Nc1ccc(S(=O)(=O)Nc2nccs2)cc1`, for which the activity change is -79.2% (active).

As to `O=C1CC[C@H](O)CCN1[C@H](CSc1ccc(Br)cc1)Cc1ccccc1`, the activity change was 0.842% (inactive).

`O=C(C1CCCO1)N1CCN(C(=O)C23CC4CC(CC(C4)C2)C3)CC1` (stereo unspecified): the activity change was -8.69% (inactive).

Consider `O=C(c1ccc(Cl)c([N+](=O)[O-])c1)N1CCN(c2ccccc2)CC1`, for which the activity change is 9.59% (inactive).

As for `CCOc1ccc(CCNC(=O)COC(=O)c2ccc(C)c(S(=O)(=O)N3CCOCC3)c2)cc1OCC`, the activity change was -0.902% (inactive).

In the case of `CCc1cc(C(=O)N(CC)CC(=O)Nc2c(F)cccc2F)sc1C`, the activity change was 1.41% (inactive).

On to `OCC1OC(n2cnc3c(N4CCCC4)ncnc32)C(O)C1O` (stereo unspecified), for which the activity change was -11.6% (inactive).

As to `N#CCSc1ccccc1NC(=O)CN1C(=O)NC(CCc2ccccc2)C1=O` (stereo unspecified), the activity change is -4.38% (inactive).

In the case of `O=C1CN(C(=O)COc2c(Cl)cccc2Cl)c2ccccc2N1`, the activity change is -143% (active).

For the compound `COc1cccc(CNC(=O)CCC2CCCN(Cc3ccc(OC(F)F)cc3)C2)c1` (stereo unspecified), the activity change was -23.2% (inactive).

On to `CC1(C)Cc2cccc(OCC(=O)N3CCN(c4ccc([N+](=O)[O-])cc4)CC3)c2O1`, for which the activity change is -90.2% (active).

In the case of `O=C(CN1CCCCC1)Nc1ccccc1C(=O)NC1CC1`, the activity change is 4.09% (inactive).

Consider `COCCCNc1nc2c(-c3cccc(C)c3)nnn2c2ccc(Cl)cc12`, for which the activity change was -86% (active).

As for `O=C(/C=C/c1ccc(Cl)cc1)N1CCN(c2ccccc2[N+](=O)[O-])CC1`, the activity change was -71.4% (active).

Take `COc1cccc(CC2(CO)CCCN(Cc3ccc(OC(F)F)cc3)C2)c1` (stereo unspecified): the activity change is -73.9% (active).

For the compound `CN(C)/C=C(/C(=O)c1ccccc1Cl)S(C)(=O)=O`, the activity change was -134% (active).

As for `C[C@@H]1CN([C@H](C)CO)C(=O)c2cc(-c3ccc(F)cc3)cnc2O[C@H]1CN(C)C(=O)c1ccc(F)cc1`, the activity change is 16.3% (inactive).

For the compound `Cc1ccc(C=O)c([B-](F)(F)F)c1`, the activity change was -18.6% (inactive).

In the case of `c1ccc(CCc2ccccn2)cc1`, the activity change was 15.2% (inactive).

Turning to `CC(C)CC(=O)c1c[nH]c(C(=O)NCc2ccccc2)c1`, the activity change was 0.798% (inactive).

Regarding `Cc1ccc(S(=O)(=O)N(C)C)cc1NC(=O)COC(=O)/C=C/c1cccs1`, the activity change was -3.39% (inactive).

With `CC(C)c1cc(C(=O)NC2CCCCCC2)c2ccccc2n1`, the activity change is 1.65% (inactive).

As for `Cc1cc(=O)c2ccc(NC(=O)c3ccccc3)cc2[nH]1`, the activity change was 13.6% (inactive).

With `Cc1ccccc1Nc1nc(N)nc(CN2CCN(c3ccccn3)CC2)n1`, the activity change was 15.1% (inactive).

As to `Cc1cc(C)c2nc(N(CCN(C)C)C(=O)/C=C/c3cccs3)sc2c1`, the activity change was -136% (active).

Consider `COc1cc(OC)cc(C(=O)NCC(=O)N2CCCCCCC2)c1`, for which the activity change is 8.95% (inactive).

Take `Cc1ccc(C(=O)N[C@H](C(=O)N2CCN(c3ncccn3)CC2)C(C)C)cc1`: the activity change is 1.07% (inactive).

Regarding `Cc1ccc(NC(=O)c2ccco2)cc1`, the activity change is -2.95% (inactive).

As for `Cc1cc(NC(=O)[C@H](C)NC(=O)c2ccco2)ccc1Br`, the activity change is -4.82% (inactive).

Consider `Cc1cn([C@H]2C[C@H](O)[C@@H](CNC(=O)[C@H](N)Cc3cccnc3)O2)c(=O)[nH]c1=O`, for which the activity change is -1.56% (inactive).

For `CSc1sc(C(=O)NNC(=O)c2ccc(Cl)cc2)c2c1C=CCC2`, the activity change is -2.11% (inactive).

As to `O=C(Nc1ccc(Br)cc1)C1CCC(=O)N1Cc1ccccc1Cl` (stereo unspecified), the activity change was -94.2% (active).

Regarding `Cc1nc2nc[nH]n2c(=O)c1C/C=C/c1ccccc1`, the activity change is 1.17% (inactive).

For the compound `COc1ccccc1C(=O)NC(=S)Nc1ccc(N2CCOCC2)cc1`, the activity change was -8.97% (inactive).

Take `Cc1ccc(C(=O)C(C)OC(=O)Cc2n[nH]c(=O)c3ccccc23)cc1C` (stereo unspecified): the activity change was 5.46% (inactive).

As for `CN(CC(=O)Nc1ccc(F)cc1)C(=O)c1ccc(-c2ccc(Cl)cc2)o1`, the activity change is -18.6% (inactive).

Regarding `CCOC(=O)C1CCN(C(=O)Nc2cccc(OC)c2)CC1`, the activity change was -8.37% (inactive).

For the compound `C/C(COc1ccccc1)=N\NC(=O)c1nnn(-c2nonc2N)c1-c1ccc(C)cc1`, the activity change is 4.6% (inactive).

Consider `C[C@H]1CN([C@@H](C)CO)S(=O)(=O)c2ccc(Br)cc2O[C@H]1CN(C)C(=O)c1cnccn1`, for which the activity change is 2.27% (inactive).

`c1ccc2c(c1)nnn2-c1ccncc1`: the activity change was -10.2% (inactive).

Take `Cc1nnc(SC(C)C(=O)c2c[nH]c3ccccc23)n1C1CC1` (stereo unspecified): the activity change is -2.83% (inactive).

For the compound `CCCCN1C(N)=NC[C@@H]1Cc1ccccc1`, the activity change was -3.39% (inactive).

Regarding `COc1ccc(NC(=O)CCCOc2ccc(C(C)=O)cc2)cc1S(=O)(=O)N1CCCCC1`, the activity change was -1.81% (inactive).

In the case of `COc1ccc(C(=O)NC2CC2)cc1OC1CCN(C/C=C/c2ccccc2)CC1`, the activity change was -83.5% (active).

Take `O=C(CSc1nnc(-c2cccnc2)n1Cc1ccco1)c1ccc(Cl)c(Cl)c1`: the activity change was 1.21% (inactive).

With `COCCCNc1nc2c(-c3cccc(C(F)(F)F)c3)nnn2c2ccccc12`, the activity change is -4.14% (inactive).

Consider `COc1ccc(C(CNC(=O)CSc2ccccc2)N2CCOCC2)cc1` (stereo unspecified), for which the activity change is -6.03% (inactive).

In the case of `OC(COc1ccc(CN2CCSCC2)cc1)CN1CCCCC1` (stereo unspecified), the activity change was -2.59% (inactive).

For the compound `O=C(CCCN1C(=O)C(c2ccccc2)Oc2cccnc21)Nc1ccccc1Br` (stereo unspecified), the activity change was -7.82% (inactive).

As to `C[C@H]1CN(c2ccc(Br)cc2)C(=O)[C@@H]1CC(=O)Nc1ccc(Br)cc1`, the activity change was 1.02% (inactive).

Regarding `CCC(c1nnnn1Cc1ccco1)N(CCc1ccccc1)Cc1cc2cccc(C)c2[nH]c1=O` (stereo unspecified), the activity change is -261% (active).

For `O=C(CN1CCCC1)Nc1sc2c(c1C(=O)Nc1ccccc1)CCCC2`, the activity change is -93.7% (active).

As to `CSc1ncc(C(=O)Nc2ccc(C)cc2C)c(C)n1`, the activity change is -213% (active).

Consider `C[C@H]1CN([C@@H](C)CO)C(=O)CCCn2cc(nn2)CO[C@@H]1CN(C)S(=O)(=O)c1ccc(-n2cccn2)cc1`, for which the activity change was 12.7% (inactive).

As to `COc1cc(NC(=O)C2=C(C)OCCS2)c(Cl)cc1C(=O)NCCCN1CCCC(C)C1` (stereo unspecified), the activity change was 15% (inactive).

As to `COCC1CCCCN1C(=O)c1cc(COc2ccc(C)c(C)c2)on1` (stereo unspecified), the activity change was -11.8% (inactive).

For the compound `O=C(NCC(c1cccs1)N1CCOCC1)c1cc(-c2ccccn2)nc2ccccc12` (stereo unspecified), the activity change is 0.99% (inactive).

For the compound `CCOC(=O)N1CCN(CCC(=O)Nc2ccccc2)CC1`, the activity change was 9.24% (inactive).

On to `O=C(COc1ccccc1F)Nc1nc(-c2ccccn2)cs1`, for which the activity change is -8.89% (inactive).

With `Cc1cc(C)cc(C(=O)NCC(=O)OCC(=O)N2CCCCC2)c1`, the activity change is -9.23% (inactive).

With `O=C(NCCc1ccccc1)/C(=C\c1ccc([N+](=O)[O-])cc1)NC(=O)c1ccccc1`, the activity change is 23.3% (inactive).

As for `Cc1cc(C)c[n+](-c2nc3ccccc3nc2[N-]S(=O)(=O)c2cccs2)c1`, the activity change was -111% (active).

Consider `Cc1ccc(NC(=O)COC(=O)CN2CCSC2=O)cc1F`, for which the activity change was -2.67% (inactive).

As for `CCN1CCN(CC(=O)Nc2sc3c(c2C#N)CCC3)CC1`, the activity change is 5.2% (inactive).

As to `COc1cccc(OC)c1C(=O)Nc1c(C(=O)N2CCN(c3ccccn3)CC2)oc2ccccc12`, the activity change is 3.21% (inactive).

As to `COC(=O)C(Cc1c[nH]c2ccccc12)NC(=O)CCNC(=O)c1ccco1` (stereo unspecified), the activity change is 0.0904% (inactive).

Turning to `CN(C(=O)c1cccc(NC(=O)Cc2cccc([N+](=O)[O-])c2)c1)C1CCCCC1`, the activity change was -17.3% (inactive).

For `CCOCCCN(C)C1CCN(C(=O)c2oc3ccccc3c2NC(=O)Cc2cccc([N+](=O)[O-])c2)CC1`, the activity change is -97.4% (active).

With `CCOC(=O)C1(CCOc2ccccc2)CCN(Cc2ccc(C#CCCO)cc2)CC1`, the activity change is 19.1% (inactive).

As to `COc1ccc(-c2ccc3[nH]c4c(c3c2)CCN2C[C@H]3[C@H](C)ON(C)[C@H]3C[C@@H]42)cc1`, the activity change is -1.03% (inactive).

As for `COc1ccc(OC)c(CN2CCN(C(=O)CNC(=O)c3cc(C)cc(C)c3)CC2)c1`, the activity change is -138% (active).

As for `CSc1ncnc2c1ncn2CCCNCC(C)c1ccccc1` (stereo unspecified), the activity change is -15.1% (inactive).

As for `N#Cc1ccc(OCC(=O)Nc2nc(-c3ccccn3)cs2)cc1`, the activity change was 19.3% (inactive).

Turning to `CC(=O)c1ccc(OCC(=O)N(C)C2CCS(=O)(=O)C2)cc1` (stereo unspecified), the activity change is -11.1% (inactive).

With `CCc1ccc2ncc(C(=O)c3ccccc3)c(N3CCOCC3)c2c1`, the activity change was 5.15% (inactive).

Regarding `CC(=O)Nc1ccc(SCC(=O)NC(=O)c2ccc(Cl)cc2)cc1`, the activity change is 1.87% (inactive).

In the case of `CN(C)/C=C(/C(=O)c1ccc(Cl)cc1)S(=O)(=O)c1ccccc1`, the activity change was 0.0109% (inactive).

Take `COc1ccc(NC(=O)CN(C)C(=O)c2cc(C)oc2C)cc1`: the activity change is -15.3% (inactive).

For `Cc1ccc(Nc2nc(N)nc(CN3CCN(Cc4ccccc4)CC3)n2)cc1Cl`, the activity change was -75.8% (active).

For `COc1cccc(CC2(CO)CCCN(CC3=Cc4cc(OC)ccc4OC3)C2)c1` (stereo unspecified), the activity change is 8.29% (inactive).

Turning to `O=S(=O)(NCCCN1CCOCC1)c1ccc(F)c(Cl)c1`, the activity change is 4.11% (inactive).

Consider `O=C(CN1C(=O)NC2(CCc3ccccc32)C1=O)NC1CCCCC1` (stereo unspecified), for which the activity change is 12.5% (inactive).

Take `COc1ccccc1C(=O)OCC(=O)NCCNC(=O)COC(=O)c1ccccc1OC`: the activity change was -4.76% (inactive).
